Reference: PubChem BioAssay (Tox21)
Records with an inconclusive call do not appear. Calls of active or inactive are those of the source. Unless noted, calls come from the whole dose curve; as a rule, active = well fitted curve in the direction sought with a large enough effect in the repeat runs; inconclusive = weak or mixed curves; inactive = no such curve, though single readings can be large; an effect the other way counts as inactive or inconclusive.

Columns and labels:
[1] = qHTS assay to identify small molecule agonists of the androgen receptor (AR) signaling pathway in the presence of an antagonist - cell viability counter screen (AID 1259379); note: nearly all actives have a fitted effect of over 25% in size; note: potency is the fitted concentration of half-maximal effect;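 for activity change, negative = cytotoxicity: MDA-kb2 human breast cancer cells carrying an MMTV luciferase reporter; series mostly up to about 92 µM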
Summary of the method: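 Viability counter screen: CellTiter-Fluor fluorescence, measured in the same wells as the luciferase read-out. MDA-kb2 cells, 3,000/well, with nilutamide at 3.0uM final and compounds at 15 concentrations, 16 hr at 37C, 0% CO2.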

[2] = qHTS assay to identify small molecule antagonists of the estrogen receptor beta (ER-beta) signaling pathway - cell viability counter screen (AID 1259382); note: nearly all actives have a fitted effect of over 55% in size; note: potency is the fitted concentration of half-maximal effect;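 for activity change, negative = cytotoxicity: HEK293T cells carrying ER-beta-UAS-bla reporter stimulated with estradiol; series mostly up to about 92 µM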
Summary of the method: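 Luminescent ATP read-out (CellTiter-Glo, 30 min, RT) taken in the same wells as the bla reporter assay. HEK293T ER-beta-UAS-bla cells in 2% charcoal-stripped FBS were exposed to compounds with 1nM E2 for 16 hr at 37C.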

[3] = biological target: Estrogen receptor (Homo sapiens) (UniProt P03372); assay: qHTS assay to identify small molecule agonists of the estrogen receptor alpha (ER-alpha) signaling pathway in the presence of an antagonist (AID 1259383; calls by dose curve; note: nearly all actives have a fitted effect of over 15% in size; note: potency is the fitted concentration of half-maximal effect; for activation: top concentration of the series differs between compounds)
Sequence of Estrogen receptor (Homo sapiens) (P03372 whole entry, looked up): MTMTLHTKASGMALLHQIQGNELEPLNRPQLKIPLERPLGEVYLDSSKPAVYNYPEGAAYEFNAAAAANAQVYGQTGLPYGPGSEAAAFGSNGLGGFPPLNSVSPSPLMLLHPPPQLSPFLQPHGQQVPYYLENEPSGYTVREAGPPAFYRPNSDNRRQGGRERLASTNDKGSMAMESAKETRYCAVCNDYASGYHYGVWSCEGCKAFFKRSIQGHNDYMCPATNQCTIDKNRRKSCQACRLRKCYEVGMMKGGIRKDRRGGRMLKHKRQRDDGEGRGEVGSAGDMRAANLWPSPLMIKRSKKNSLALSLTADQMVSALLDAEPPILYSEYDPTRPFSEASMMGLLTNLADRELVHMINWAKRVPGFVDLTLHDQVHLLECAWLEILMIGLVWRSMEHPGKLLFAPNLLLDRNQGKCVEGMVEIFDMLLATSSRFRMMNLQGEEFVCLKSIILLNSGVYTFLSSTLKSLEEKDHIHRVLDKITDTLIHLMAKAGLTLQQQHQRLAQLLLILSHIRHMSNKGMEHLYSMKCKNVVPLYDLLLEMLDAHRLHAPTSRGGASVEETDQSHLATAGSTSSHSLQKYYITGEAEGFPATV
Summary of the method: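 Luciferase luminescence (ONE-Glo, 30min at room temperature) measured in VM7Luc4E2 cells after 22hr compound exposure at 15 concentrations, with 10.0nM ICI-182,780 final present; cells express endogenous ER-alpha and carry four EREs upstream of luciferase.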

[4] = qHTS assay to identify small molecule agonists or antagonists of the thyroid stimulating hormone receptor (TSHR) signaling pathway - wild type cell line counter screen (AID 1259384; calls by dose curve; note: potency is the fitted concentration of half-maximal effect)
Summary of the method: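 Wild-type Hek293 cells, 800/well, 18 h at 37C, then compound with Ro20-1724 for 30 min RT. cAMP by HTRF (cAMP-d2/anti-cAMP cryptate), 1 h RT, fluorescence read. 15 concentrations, triplicates.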

[5] = biological target: Thyrotropin receptor (Homo sapiens) (UniProt P16473); assay: qHTS assay to identify small molecule antagonists of the thyroid stimulating hormone receptor (TSHR) signaling pathway (AID 1259385; calls by dose curve; note: nearly all actives have a fitted effect of over 20% in size)
Sequence of Thyrotropin receptor (Homo sapiens) (P16473 whole entry, looked up): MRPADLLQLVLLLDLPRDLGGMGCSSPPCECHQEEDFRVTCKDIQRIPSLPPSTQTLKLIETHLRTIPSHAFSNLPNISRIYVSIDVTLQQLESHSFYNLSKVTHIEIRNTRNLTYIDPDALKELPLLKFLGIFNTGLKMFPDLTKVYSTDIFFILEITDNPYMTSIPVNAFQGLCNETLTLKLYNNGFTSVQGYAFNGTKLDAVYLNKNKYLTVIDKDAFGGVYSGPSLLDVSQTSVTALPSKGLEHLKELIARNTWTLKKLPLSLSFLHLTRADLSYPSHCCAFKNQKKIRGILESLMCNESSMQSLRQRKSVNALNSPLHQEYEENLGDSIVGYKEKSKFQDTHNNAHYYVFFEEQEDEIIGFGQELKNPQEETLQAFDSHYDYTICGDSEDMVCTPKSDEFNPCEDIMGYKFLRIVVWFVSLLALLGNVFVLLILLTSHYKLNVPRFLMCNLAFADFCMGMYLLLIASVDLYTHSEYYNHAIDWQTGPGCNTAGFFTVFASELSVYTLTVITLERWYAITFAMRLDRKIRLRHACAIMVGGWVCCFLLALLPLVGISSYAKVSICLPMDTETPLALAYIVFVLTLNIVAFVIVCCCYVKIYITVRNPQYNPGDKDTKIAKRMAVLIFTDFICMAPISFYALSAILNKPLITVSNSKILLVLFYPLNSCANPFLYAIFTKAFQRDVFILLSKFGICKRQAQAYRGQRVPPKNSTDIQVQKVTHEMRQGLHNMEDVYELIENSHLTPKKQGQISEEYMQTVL
Summary of the method: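 TSHR-HEK293 cells (800/well) plated 18 h, then compounds with Ro20-1724 and TSH at 1.5 ng/mL final, 30 min at room temperature. cAMP quantified by HTRF (cAMP-d2/anti-cAMP-cryptate, 1 h); 15 concentrations in triplicate.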

[6] = qHTS assay to identify small molecule agonists of the estrogen receptor alpha (ER-alpha) signaling pathway in the presence of an antagonist - cell viability counter screen (AID 1259386);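 note: series mostly up to about 92 µM; cells exposed to compounds for 22 h at 37 °C before the viability read; nearly all actives have a fitted effect of over 30% in size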
Summary of the method: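 Read-out: CellTiter-Fluor fluorescence after 1hr reagent incubation, measured in the same wells as the luciferase readout. VM7Luc4E2 cells were exposed to 15 compound concentrations with 10.0nM ICI-182,780 for 22hr at 37C.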

[7] = qHTS assay to identify small molecule agonists of the estrogen receptor beta (ER-beta) signaling pathway - cell viability counter screen (AID 1259380); note: nearly all actives have a fitted effect of over 30% in size; note: potency is the fitted concentration of half-maximal effect
Summary of the method: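 Luminescence read-out (CellTiter-Glo, 30 min, room temp) taken in the same wells as the beta-lactamase reporter assay; ER-beta-UAS-bla HEK293T cells exposed to DMSO-dissolved compounds for 16 hr at 37C in 2% charcoal-stripped FBS medium.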

[8] = biological target: Androgen receptor (Homo sapiens) (UniProt P10275); assay: qHTS assay to identify small molecule agonists of the androgen receptor (AR) signaling pathway in the presence of an antagonist (AID 1259381; calls by dose curve; note: nearly all actives have a fitted effect of over 15% in size)
Sequence of Androgen receptor (Homo sapiens) (P10275 whole entry, looked up): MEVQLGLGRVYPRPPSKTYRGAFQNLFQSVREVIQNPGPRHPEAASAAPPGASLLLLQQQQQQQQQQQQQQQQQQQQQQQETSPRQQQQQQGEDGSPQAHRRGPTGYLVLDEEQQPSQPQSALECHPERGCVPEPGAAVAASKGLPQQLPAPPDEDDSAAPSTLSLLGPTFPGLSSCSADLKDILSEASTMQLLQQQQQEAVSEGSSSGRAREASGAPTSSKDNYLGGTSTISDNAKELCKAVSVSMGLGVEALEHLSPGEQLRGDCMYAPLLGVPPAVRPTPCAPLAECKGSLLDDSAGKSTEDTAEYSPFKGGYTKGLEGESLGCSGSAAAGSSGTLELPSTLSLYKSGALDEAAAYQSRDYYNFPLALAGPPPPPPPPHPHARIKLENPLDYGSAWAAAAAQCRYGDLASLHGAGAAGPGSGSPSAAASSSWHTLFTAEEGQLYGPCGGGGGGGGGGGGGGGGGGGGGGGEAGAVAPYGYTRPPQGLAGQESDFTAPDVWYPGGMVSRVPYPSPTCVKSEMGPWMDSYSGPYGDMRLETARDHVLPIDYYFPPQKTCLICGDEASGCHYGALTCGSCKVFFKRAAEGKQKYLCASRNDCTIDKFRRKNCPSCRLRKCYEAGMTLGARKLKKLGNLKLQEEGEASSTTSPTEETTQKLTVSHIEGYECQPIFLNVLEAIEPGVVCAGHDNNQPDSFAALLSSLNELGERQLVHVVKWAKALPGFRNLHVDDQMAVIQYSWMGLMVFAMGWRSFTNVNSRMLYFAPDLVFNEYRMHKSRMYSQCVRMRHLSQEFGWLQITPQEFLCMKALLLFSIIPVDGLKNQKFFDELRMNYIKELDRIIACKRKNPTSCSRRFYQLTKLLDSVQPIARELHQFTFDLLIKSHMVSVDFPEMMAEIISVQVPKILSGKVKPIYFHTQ
Summary of the method: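 Luciferase read-out (ONE-Glo, 30min room temperature) in MDA-kb2 MMTV-reporter cells; agonist mode run in presence of AR antagonist nilutamide, 3.0uM final. Compounds tested as 15-point series, 16hr exposure at 37C, 0% CO2.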
% is set by controls: 0 for no effect and ±100 for the full control effect.

CC(C)CC(O)CC(C)C
inactive: Potency [1] | Potency [2] | Potency [3] | Potency [4] | Potency [5] | Potency [6]

c1ccc2sc(SSc3nc4ccccc4s3)nc2c1
inactive: activity change, negative = cytotoxicity [1] 5.77% [at 19 µM] | activity change, negative = cytotoxicity [2] -0.0017% [at 19 µM] | activation [3] 2.07% [at 19 µM] | cAMP activity change [4] 2.9% [at 18.9 µM, hits give high values] | activity change, negative = inhibition [5] 2.43% [at 19 µM] | activity change, negative = cytotoxicity [6] 9.75% [at 19 µM]

Cc1ccc(Nc2c(F)cccc2Cl)c(CC(=O)O)c1
inactive: Potency [1] | Potency [3] | Potency [4] | Potency [5] | Potency [6]
active: Potency [7] 26.6 µM

CCCCCCC(CO)CCCC (stereo unspecified)
inactive: Potency [1] | Potency [7] | Potency [2] | Potency [4] | Potency [5] | Potency [6]

N[C@@H](Cc1cc(I)c(O)c(I)c1)C(=O)O
inactive: Potency [1] | Potency [7] | Potency [2] | Potency [4] | Potency [5] | Potency [6]

CCC1CCC(CCC(=O)O)C1 (stereo unspecified)
inactive: Potency [1] | Potency [4] | Potency [5] | Potency [6]

O=C1OC[C@H](Cc2cccc(O)c2)[C@H]1Cc1cccc(O)c1
inactive: Potency [1] | Potency [7] | Potency [2] | Potency [4] | Potency [5] | Potency [6]

Cc1ccc(N(CCO)CCO)cc1
inactive: Potency [1] | Potency [2] | Potency [3] | Potency [4] | Potency [6]

CC(C)C(O)C(C)(C)CO (stereo unspecified)
inactive: Potency [2] | Potency [4] | Potency [5] | Potency [6]

Cc1ccccc1S(N)(=O)=O
inactive: Potency [1] | Potency [7] | Potency [2] | Potency [4] | Potency [5] | Potency [6]

O=S(=O)(O)CO
inactive: Potency [1] | Potency [2] | Potency [4] | Potency [5] | Potency [6]

CC(C)COC(=O)c1ccc(O)cc1
inactive: Potency [1] | Potency [7] | Potency [2] | Potency [6]

COc1ccc(C)cc1
inactive: Potency [1] | Potency [7] | Potency [2] | Potency [4] | Potency [5] | Potency [6]

O=C1c2ccccc2C(=O)c2c(O)ccc(O)c21
inactive: Potency [2] | Potency [6]

O=C(Oc1ccccc1)c1ccc2ccccc2c1O
inactive: Potency [1] | Potency [8] | Potency [2] | Potency [4]

O=C1[C@@H]2[C@H]3CC[C@H](C3)[C@@H]2C(=O)N1CCCCN1CCN(c2ncccn2)CC1
inactive: Potency [1] | Potency [7] | Potency [2] | Potency [4] | Potency [5] | Potency [6]

CC(=O)C(C)=O
inactive: Potency [1] | Potency [7] | Potency [2] | Potency [4] | Potency [5] | Potency [6]

CC(=O)OCCC(C)CC(C)(C)C (stereo unspecified)
inactive: Potency [1] | Potency [7] | Potency [2] | Potency [4] | Potency [5] | Potency [6]

O=C(NC(Cc1cc(=O)[nH]c2ccccc12)C(=O)O)c1ccc(Cl)cc1 (stereo unspecified)
inactive: Potency [1] | Potency [2] | Potency [3] | Potency [4] | Potency [5] | Potency [6]

c1ccc(CNc2ncnc3c2ncn3C2CCCCO2)cc1 (stereo unspecified)
inactive: Potency [1] | Potency [2] | Potency [6]
active: Potency [3] 7.7 µM

CCOC(=O)N1CCC(Nc2ccc(Cl)cc2N)CC1
inactive: Potency [1] | Potency [8] | Potency [2] | Potency [3] | Potency [4] | Potency [5] | Potency [6]

Cc1ccc2c(c1)CCCN2
inactive: Potency [1] | Potency [7] | Potency [2] | Potency [4] | Potency [5] | Potency [6]

CCCCC[C@H](O)/C=C/[C@H]1[C@H](O)CC(=O)[C@@H]1C/C=C\CCCC(=O)O
inactive: Potency [1] | Potency [8] | Potency [2] | Potency [3] | Potency [5] | Potency [6]
active: Potency [4] 0.0174 µM

Nc1ccc(NC(=O)c2ccc(N)cc2)cc1
inactive: Potency [1] | Potency [8] | Potency [3] | Potency [6]

Cc1c[nH]c2ccccc12
inactive: Potency [1] | Potency [7] | Potency [2] | Potency [4] | Potency [5] | Potency [6]

Oc1ccc2c(c1)Cc1ccccc1-2
inactive: Potency [1] | Potency [2] | Potency [4] | Potency [5] | Potency [6]

COc1cc(NCc2ccc3nc(N)nc(N)c3c2C)cc(OC)c1OC
inactive: Potency [1] | Potency [4] | Potency [5]
active: Potency [7] 0.237 µM

COc1ccc(/C=C/C(=O)c2ccc(OC)cc2OC)cc1
inactive: Potency [1] | Potency [2] | Potency [4] | Potency [5]

C[C@@H]1[C@H](O)[C@@H](C)/C=C/C=C\C=C\C=C\C=C\C=C\C=C\[C@H](O[C@@H]2O[C@H](C)[C@@H](O)[C@H](N)[C@@H]2O)C[C@@H]2O[C@](O)(C[C@@H](O)C[C@@H](O)[C@H](O)CC[C@@H](O)C[C@@H](O)CC(=O)O[C@H]1C)C[C@H](O)[C@H]2C(=O)O (stereo in doubt)
active: Potency [1] 61.1 µM | Potency [7] 61.1 µM
inactive: Potency [3] | Potency [4]

COc1cc(C(C)=O)ccc1OCCCN1CCC(c2noc3cc(F)ccc23)CC1
inactive: Potency [1] | Potency [2] | Potency [3] | Potency [4]

CC(CN(CCN(CC(C)OCCO)CC(C)OCCO)CC(C)OCCO)OCCO (stereo unspecified)
inactive: Potency [2] | Potency [4] | Potency [5]
active: Potency [1] 33.1 µM

CNS(=O)(=O)c1cc(C(=O)N2CCC(CCN3C4CCC3CC(n3c(C)nc5ccccc53)C4)(c3cccc(F)c3)CC2)c(Cl)cc1F (stereo unspecified)
active: Potency [7] 5.45 µM | Potency [2] 7.7 µM
inactive: Potency [8] | Potency [4] | Potency [5]

CCOC(=O)c1ccc(NC(=O)CN2CCCCC2)cc1
inactive: Potency [1] | Potency [8] | Potency [2] | Potency [3] | Potency [4] | Potency [5] | Potency [6]
